For test [1], the system named is PRMT1 (protein arginine N-methyltransferase 1). Kind of test: small molecules binding arginine methyltransferase PRMT1 – biochemical, small-molecule microarray, 635 nm fluorescence, primary screen (AID 1088).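 Note: binding of Prmt1 protein to compounds spotted on small-molecule microarray slides.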 The note with it: higher = more signal.
Test [2] in a line: growth effects on S. cerevisiae YJM789 – YJM789 clinical isolate, OD600, 24 h, basal, primary screen (AID 1089).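 Note: growth of clinical yeast isolate S. cerevisiae YJM 789 seeded 1000 cells per well; test concentration not given here.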 The note with it: higher = more signal, called active from +8 up or from −8 down.
The nature of test [3]: S. pombe growth modifiers, basal conditions – strain 972, OD600, 24 h, no modulator, primary screen (AID 1090).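 Note: basal condition with compound alone and no growth modifier present; test concentration not given here.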 The note with it: S. pombe 972 growth, higher = more signal, called active from +8 up or from −8 down.
Test [4] can be described thus: budding yeast growth modifiers under rapamycin – strain BY4716, OD600, 96 h, primary screen (AID 1091). Note: test concentration not given here. The note with it: S. cerevisiae BY4716 + rapamycin, higher = more signal, called active from +8 up or from −8 down.
Test [5] deals with Torsin-1A-interacting protein 2 (Homo sapiens) (UniProt Q8NFQ8). Kind of test: small molecules binding lysate-expressed LULL1 – cell lysate, human LULL1 lysate, 635/667 nm fluorescence, primary screen (AID 1092).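 Note: probe is lysate of COS7 cells overexpressing human LULL1; score merges per-feature 667 nm fluorescence with signal-to-noise.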 The note with it: small-molecule microarray, hLULL1 lysate binding, 635 nm fluorescence; higher = more signal.
The nature of test [6]: optical density change of DRC41 E. coli – strain DRC41, OD650, 24 h, E. coli filamentation project, primary screen (AID 1093).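 Note: MC1000 strain lacking acrAB efflux and sulA so SOS filamentation is blocked; test concentration not given here.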 The note with it: E. coli DRC41 growth, higher = more signal, called active from +8 up or from −8 down.
The nature of test [7]: probe aLefty2 binding to arrayed compounds – biochemical, biotinylated probe, 635/667 nm fluorescence, primary screen (AID 1094).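 Note: score merges spot fluorescence near 667 nm with spot signal-to-noise ratio.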 The note with it: small-molecule microarray, higher = more signal.
Test [8] concerns Noggin (protein binding on small-molecule microarray). Kind of test: small molecules binding Noggin protein – biochemical, 635/667 nm fluorescence, primary screen (AID 1095).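 Note: score merges 667 nm feature fluorescence with signal to noise over triplicate slides.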 The note with it: 635 nm fluorescence, higher = more signal.
The target of test [9] is Neurogenic locus notch homolog protein 3 (Homo sapiens) (UniProt Q9UM47). Kind of test: small molecules binding NOTCH3 protein – biochemical, 635/667 nm fluorescence, primary screen (AID 1096). The note with it: small-molecule microarray, 635 nm fluorescence, higher = more signal.
The nature of test [10]: probe aEGFR binding to arrayed compounds – biochemical, biotinylated probe, 635/667 nm fluorescence, primary screen (AID 1097).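 Note: probe is a biotinylated anti-EGFR antibody binding compounds printed on slides; score combines fluorescence near 667 nm and signal to noise of each spot.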 The note with it: small-molecule microarray, higher = more signal.
The subject of test [11] is Plasmodium falciparum Sir2 (PF13_0152, Sir2A). Description: Plasmodium falciparum Sir2A binding compounds – biochemical, small-molecule microarray, 635 nm fluorescence, primary screen (AID 1098).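 Note: score merges spot fluorescence intensity with its signal-to-noise ratio.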 The note with it: fluorescence 635 nm, higher = more signal.
Test [12] can be described thus: probe aDKK1 binding to arrayed compounds – biochemical, biotinylated probe, 635/667 nm fluorescence, primary screen (AID 1099).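 Note: score merges 667nm spot fluorescence with signal to noise across triplicate slides; reference of the scale not given here.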 The note with it: small-molecule microarray, higher = more signal.
Test [13] is described as follows: probe aCHRDL2 binding to arrayed compounds – biochemical, biotinylated probe, 635/667 nm fluorescence, primary screen (AID 1100). The note with it: small-molecule microarray, higher = more signal.
Test [14] is described as follows: change in splice reporter luminescence, either direction, cell-based, HEK293, spliceosome inhibition project, primary screen (AID 1101).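 Note: HEK293 cells carrying a splicing-competent luciferase reporter gene; test concentration not given here.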 The note with it: HEK293 splicing luciferase reporter, 24 h, higher = more signal, called active from +8 up or from −8 down. A general note: A reporter such as luciferase makes a cellular process visible.
Test [15] addresses Fibroblast growth factor 10 (Homo sapiens) (UniProt O15520). Description: compounds binding fibroblast growth factor 10 – biochemical, small-molecule microarray, 635 nm fluorescence, primary screen (AID 1102). The note with it: FGF10 binding, fluorescence 635 nm, higher = more signal.
Test [16] has as its system glycogen synthase kinase-3 (GSK3A per assay name; protocol says GSK3B). Description: compounds binding glycogen synthase kinase-3 – biochemical, small-molecule microarray, 635 nm fluorescence, GSK3A, primary screen (AID 1103). Note: the record names both GSK3A and GSK3B. The note with it: fluorescence 635 nm, higher = more signal.
In test [17] the target is Epidermal growth factor receptor (Homo sapiens) (UniProt P00533). Description: compounds binding epidermal growth factor receptor – biochemical, small-molecule microarray, 635 nm fluorescence, primary screen (AID 1104).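 Note: score merges 667 nm emission intensity with spot signal to noise over triplicate slides.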 The note with it: EGFR binding, higher = more signal.
Test [18] deals with Follistatin-related protein 3 (Homo sapiens) (UniProt O95633). Kind of test: compounds binding follistatin-related protein 3 – biochemical, small-molecule microarray, 635 nm fluorescence, primary screen (AID 1105).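 Note: score merges emission near 667 nm and signal to noise per printed spot across three slides.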 The note with it: FSTL3 binding, higher = more signal.
In test [19] the target is Dickkopf-related protein 1 (Homo sapiens) (UniProt O94907). Kind of test: small molecules binding DKK1 protein – biochemical, small-molecule microarray, 635 nm fluorescence scan, primary screen (AID 1106).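 Note: score merges emission near 667 nm with signal to noise over three replicate slides.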 The note with it: higher = more signal.
Test [20] relates to Inhibin beta A chain (activin A). Description: small molecules binding activin A – biochemical, small-molecule microarray, 635 nm fluorescence scan, primary screen (AID 1107).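 Note: mouse activin A protein probed at 4.33 µg/mL on printed slides; score merges bound-protein fluorescence near 667 nm with spot signal-to-noise.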 The note with it: INHBA, higher = more signal.

Calls of active or inactive are those of the source.

Chain of Follistatin-related protein 3 (Homo sapiens) (O95633 whole entry, looked up): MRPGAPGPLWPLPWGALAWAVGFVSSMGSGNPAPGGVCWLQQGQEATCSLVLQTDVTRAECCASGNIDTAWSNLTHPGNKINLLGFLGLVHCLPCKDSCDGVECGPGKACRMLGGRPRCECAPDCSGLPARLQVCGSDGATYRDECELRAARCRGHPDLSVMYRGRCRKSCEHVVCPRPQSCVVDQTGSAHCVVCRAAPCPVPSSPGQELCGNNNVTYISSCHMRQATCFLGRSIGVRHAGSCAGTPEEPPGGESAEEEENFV
Chain of Torsin-1A-interacting protein 2 (Homo sapiens) (Q8NFQ8 whole entry, looked up): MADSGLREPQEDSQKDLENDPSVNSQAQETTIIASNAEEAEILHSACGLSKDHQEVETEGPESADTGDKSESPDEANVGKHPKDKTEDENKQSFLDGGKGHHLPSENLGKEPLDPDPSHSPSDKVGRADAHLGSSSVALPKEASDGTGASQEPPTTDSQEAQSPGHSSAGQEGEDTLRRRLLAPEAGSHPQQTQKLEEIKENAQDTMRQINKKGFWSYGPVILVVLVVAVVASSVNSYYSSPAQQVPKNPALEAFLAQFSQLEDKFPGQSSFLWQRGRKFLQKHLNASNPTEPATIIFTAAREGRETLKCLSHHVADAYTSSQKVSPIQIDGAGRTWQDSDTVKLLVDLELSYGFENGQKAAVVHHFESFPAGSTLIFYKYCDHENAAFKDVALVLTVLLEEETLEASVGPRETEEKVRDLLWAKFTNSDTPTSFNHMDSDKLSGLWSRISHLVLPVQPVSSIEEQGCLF
Chain of Dickkopf-related protein 1 (Homo sapiens) (O94907 whole entry, looked up): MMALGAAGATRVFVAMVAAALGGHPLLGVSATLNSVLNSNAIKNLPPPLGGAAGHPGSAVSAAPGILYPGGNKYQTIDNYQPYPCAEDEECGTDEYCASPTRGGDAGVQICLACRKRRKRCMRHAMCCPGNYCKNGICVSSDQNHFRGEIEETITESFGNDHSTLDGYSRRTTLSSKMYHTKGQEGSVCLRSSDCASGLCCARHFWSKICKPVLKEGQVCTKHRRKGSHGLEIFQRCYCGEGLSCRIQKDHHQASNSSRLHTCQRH
Chain of Neurogenic locus notch homolog protein 3 (Homo sapiens) (Q9UM47 whole entry, looked up): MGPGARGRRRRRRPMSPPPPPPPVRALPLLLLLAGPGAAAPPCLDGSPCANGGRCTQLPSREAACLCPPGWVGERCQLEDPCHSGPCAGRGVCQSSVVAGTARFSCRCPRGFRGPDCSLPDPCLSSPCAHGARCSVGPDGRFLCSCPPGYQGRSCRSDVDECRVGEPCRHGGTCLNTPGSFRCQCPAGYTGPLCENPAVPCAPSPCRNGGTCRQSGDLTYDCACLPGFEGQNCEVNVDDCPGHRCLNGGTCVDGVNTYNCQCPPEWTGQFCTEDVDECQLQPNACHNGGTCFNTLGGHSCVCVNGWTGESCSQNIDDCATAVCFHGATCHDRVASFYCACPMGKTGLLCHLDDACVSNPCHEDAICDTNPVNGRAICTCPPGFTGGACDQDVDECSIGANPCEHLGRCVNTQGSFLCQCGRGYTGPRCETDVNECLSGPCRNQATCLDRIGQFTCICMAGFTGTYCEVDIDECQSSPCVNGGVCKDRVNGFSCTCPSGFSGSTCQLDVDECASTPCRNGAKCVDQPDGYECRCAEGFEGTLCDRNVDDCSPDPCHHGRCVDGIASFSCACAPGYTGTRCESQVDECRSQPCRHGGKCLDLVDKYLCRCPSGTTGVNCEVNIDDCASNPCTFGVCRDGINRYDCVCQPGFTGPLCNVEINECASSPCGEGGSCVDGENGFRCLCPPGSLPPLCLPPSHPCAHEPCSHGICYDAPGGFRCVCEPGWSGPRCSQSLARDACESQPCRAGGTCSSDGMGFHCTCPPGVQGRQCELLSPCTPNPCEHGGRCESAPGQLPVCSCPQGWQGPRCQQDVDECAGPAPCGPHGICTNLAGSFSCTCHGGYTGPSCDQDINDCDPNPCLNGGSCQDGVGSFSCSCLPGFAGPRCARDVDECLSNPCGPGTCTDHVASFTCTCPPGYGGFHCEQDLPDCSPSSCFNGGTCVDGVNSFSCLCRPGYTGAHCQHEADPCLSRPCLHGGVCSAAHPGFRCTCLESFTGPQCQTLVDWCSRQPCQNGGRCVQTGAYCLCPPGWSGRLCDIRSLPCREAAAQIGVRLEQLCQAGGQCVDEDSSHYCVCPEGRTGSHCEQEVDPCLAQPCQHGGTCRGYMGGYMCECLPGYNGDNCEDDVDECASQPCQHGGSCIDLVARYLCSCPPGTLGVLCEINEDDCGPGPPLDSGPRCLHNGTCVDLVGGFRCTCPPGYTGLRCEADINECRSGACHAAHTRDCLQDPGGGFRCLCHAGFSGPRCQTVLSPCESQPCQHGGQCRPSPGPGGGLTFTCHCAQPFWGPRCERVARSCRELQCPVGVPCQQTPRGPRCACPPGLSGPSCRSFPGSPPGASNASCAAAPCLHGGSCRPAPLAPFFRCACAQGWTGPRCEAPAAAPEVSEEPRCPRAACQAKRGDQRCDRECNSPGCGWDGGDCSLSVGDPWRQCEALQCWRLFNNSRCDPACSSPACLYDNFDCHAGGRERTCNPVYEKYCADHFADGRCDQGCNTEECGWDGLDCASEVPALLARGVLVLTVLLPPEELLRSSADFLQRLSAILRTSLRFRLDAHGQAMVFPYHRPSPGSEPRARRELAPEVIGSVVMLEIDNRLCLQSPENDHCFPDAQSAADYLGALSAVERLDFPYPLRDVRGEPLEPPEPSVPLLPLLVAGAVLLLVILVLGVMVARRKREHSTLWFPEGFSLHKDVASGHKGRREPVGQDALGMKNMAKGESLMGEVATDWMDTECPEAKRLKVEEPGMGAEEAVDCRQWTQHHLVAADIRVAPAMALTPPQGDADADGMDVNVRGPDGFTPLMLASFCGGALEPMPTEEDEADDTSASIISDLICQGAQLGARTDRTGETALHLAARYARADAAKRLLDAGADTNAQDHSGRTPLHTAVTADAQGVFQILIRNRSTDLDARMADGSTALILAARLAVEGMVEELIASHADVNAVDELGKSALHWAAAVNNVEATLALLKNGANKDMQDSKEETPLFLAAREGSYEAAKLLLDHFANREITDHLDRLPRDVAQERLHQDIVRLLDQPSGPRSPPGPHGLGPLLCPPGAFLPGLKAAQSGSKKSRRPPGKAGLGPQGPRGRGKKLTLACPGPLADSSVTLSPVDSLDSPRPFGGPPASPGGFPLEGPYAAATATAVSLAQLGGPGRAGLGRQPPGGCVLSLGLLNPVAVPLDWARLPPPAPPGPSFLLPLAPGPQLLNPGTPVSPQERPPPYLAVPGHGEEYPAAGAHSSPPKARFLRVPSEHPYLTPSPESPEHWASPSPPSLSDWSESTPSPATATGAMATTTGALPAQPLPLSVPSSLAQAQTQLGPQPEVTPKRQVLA
Chain of Fibroblast growth factor 10 (Homo sapiens) (O15520 whole entry, looked up): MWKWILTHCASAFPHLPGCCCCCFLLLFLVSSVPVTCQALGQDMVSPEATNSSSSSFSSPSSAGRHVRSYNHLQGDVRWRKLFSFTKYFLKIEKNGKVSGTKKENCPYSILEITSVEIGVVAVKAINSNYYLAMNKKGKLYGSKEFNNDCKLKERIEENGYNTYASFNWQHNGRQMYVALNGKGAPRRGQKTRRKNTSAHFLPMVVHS
Chain of Epidermal growth factor receptor (Homo sapiens) (P00533 whole entry, looked up): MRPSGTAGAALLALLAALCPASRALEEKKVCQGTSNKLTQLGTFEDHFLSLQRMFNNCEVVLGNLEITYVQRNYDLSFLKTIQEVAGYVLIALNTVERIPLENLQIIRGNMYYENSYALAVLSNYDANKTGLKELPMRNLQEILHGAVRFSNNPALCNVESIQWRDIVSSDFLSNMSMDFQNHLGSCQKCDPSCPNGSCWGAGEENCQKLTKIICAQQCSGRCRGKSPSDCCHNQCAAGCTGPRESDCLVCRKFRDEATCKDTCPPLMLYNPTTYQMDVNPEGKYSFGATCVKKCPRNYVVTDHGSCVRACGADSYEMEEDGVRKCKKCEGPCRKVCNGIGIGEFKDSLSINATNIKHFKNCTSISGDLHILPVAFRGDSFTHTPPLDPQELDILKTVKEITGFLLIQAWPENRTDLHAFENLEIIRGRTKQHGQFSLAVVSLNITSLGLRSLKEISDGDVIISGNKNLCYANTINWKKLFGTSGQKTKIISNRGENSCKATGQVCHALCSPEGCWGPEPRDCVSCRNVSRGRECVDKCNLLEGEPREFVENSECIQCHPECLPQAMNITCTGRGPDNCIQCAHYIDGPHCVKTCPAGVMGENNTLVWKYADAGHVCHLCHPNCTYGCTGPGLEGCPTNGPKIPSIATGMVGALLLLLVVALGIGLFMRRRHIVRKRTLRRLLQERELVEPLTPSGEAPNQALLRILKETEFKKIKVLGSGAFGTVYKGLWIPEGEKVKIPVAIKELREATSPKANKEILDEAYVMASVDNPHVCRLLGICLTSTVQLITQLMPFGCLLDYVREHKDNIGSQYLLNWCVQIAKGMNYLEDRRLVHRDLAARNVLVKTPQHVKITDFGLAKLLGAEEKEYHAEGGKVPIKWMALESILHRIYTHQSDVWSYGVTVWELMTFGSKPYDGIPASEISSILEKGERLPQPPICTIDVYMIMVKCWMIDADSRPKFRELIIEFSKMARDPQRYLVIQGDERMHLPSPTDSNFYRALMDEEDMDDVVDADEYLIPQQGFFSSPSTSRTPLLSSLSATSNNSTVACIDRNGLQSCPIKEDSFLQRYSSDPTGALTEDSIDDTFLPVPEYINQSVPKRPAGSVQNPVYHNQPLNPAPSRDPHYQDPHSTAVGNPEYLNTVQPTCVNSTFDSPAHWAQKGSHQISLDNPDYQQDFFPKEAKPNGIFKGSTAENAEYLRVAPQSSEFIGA

Regarding `C[C@@H]1C=CCC(=O)OC[C@H]2O[C@@H](C=C[C@@H]2O)[C@H](C)C=CCC(=O)OC[C@H]2O[C@H]1C=C[C@@H]2O`, the composite z-score in [1] was 1.06; in test [5], -0.552; in test [7], -0.0196; in test [8], 1.37; in test [9] it was 1; in test [10] it was 0.0779. The composite z-score was 0.489 in test [11]; -0.384 in test [12]; -1.67 in test [13]; 1.22 in test [15]; 1.18 in test [16]; 1.41 in [17]. Also, the composite z-score in test [18] was found to be 1.47; in test [19], 2.11; in test [20], 1.16. Also, the z-score is -2.14 (inactive) in [2]; -2.87 (inactive) in [3]; -1.09 (inactive) in test [4]; 0.332 (inactive) in [6]; -2.62 (inactive) in test [14].

Turning to `C=CCC(OC(C)=O)[C@@H]1[C@@H](N(Cc2ccc(-c3ccccc3)cc2)C(=O)c2ccc(-c3ccccc3)cc2)c2cc(OCCCO)ccc2N1C(=O)Cc1ccc(OC)cc1` (stereo not given in full), the composite z-score was -0.22 in test [1]; 0.669 in [5]; -0.0096 in test [7]; -0.0508 in test [8]; -0.0122 in test [9]; -0.0994 in [10]. Moreover, the composite z-score was -0.322 in test [11]; 0.0651 in test [12]; 0.026 in test [13]; 0.035 in test [15]; -0.0305 in [16]; -0.25 in [17]. For the same compound, the composite z-score in test [18] is 0.491; in test [19], -0.345; in test [20] it was 1.28. Further, the z-score is -0.809 (inactive) in [2]; 0.202 (inactive) in [3]; -0.253 (inactive) in test [4]; -0.685 (inactive) in [6]; -0.792 (inactive) in test [14].

In the case of `Cc1ccc(S[C@]2(C(=O)NCCCN(C)C)CC(=O)N(C3CCCCC3)[C@@H]2c2ccc(CO)cc2I)cc1`, the composite z-score in [1] is -0.167; in [5], 1.81; in test [7], 0.213; in [8] it was -0.553; in test [9] it was -0.742; in [10], -0.257. Further, the composite z-score was -0.939 in [11]; 0.956 in test [12]; 1.14 in test [13]; -0.582 in [15]; 0.219 in test [16]; -1 in [17]. In addition, the results for the composite z-score in test [18], in test [19] and in test [20] were -0.593, -0.256 and 1.14, respectively. The z-score is 0.782 (inactive) in test [2]; -8.01 (active) in test [3]; -0.417 (inactive) in test [4]; -0.455 (inactive) in [6]; -1.31 (inactive) in test [14].

On to `CC(C)[C@H]1NC(=O)[C@@]23C(=O)N[C@@H](Cc4ccccc4)C2[C@H](C)[C@@]2(C)O[C@H]2C3/C=C/C/C=C\CNC(=O)[C@H](C)NC1=O` (stereo not given in full), for which the composite z-score in test [1] is -1.24; in test [5], -0.62; in test [7] it was -0.287; in test [8], -0.632; in [9] it was -0.517; in test [10], -0.255. For the same compound, the composite z-score in [11] is -0.949; in [12], -0.386; in [13], -0.256; in test [15], 0.392; in [16], -1.37; in test [17] it was -1.31. Moreover, the composite z-score in test [18] is -0.825; in test [19], -0.443; in [20] it was 1.32. The z-score in test [2] was 0.782 (inactive); in [3], 0.469 (inactive); in test [4] it was 0.41 (inactive); in test [6] it was -0.823 (inactive); in test [14], 0.616 (inactive).

As for `CCCC=C(CCC)[C@@H](NS(=O)(=O)c1ccc(C(F)(F)F)cc1)c1ccc(-c2ccccc2)cc1`, the composite z-score is 1.09 in [1]; 3 in [5]; 0.0491 in test [7]; 0.77 in test [8]; 0.762 in test [9]; -0.013 in test [10]. In addition, the composite z-score in [11] came to 0.163; in test [12], 0.888; in [13], 0.83; in test [15], 1.13; in [16], 0.72; in test [17], 0.201. The figures for the composite z-score in test [18], in test [19] and in test [20] were 0.38, -0.112 and 0.835, respectively. For the same compound, the z-score is 0.251 (inactive) in test [2]; -3.21 (inactive) in test [3]; -0.1 (inactive) in test [4]; -0.39 (inactive) in [6]; -1.69 (inactive) in test [14].

Source of the values: PubChem BioAssay.
